12-LOX inh – ALOX12 (human) lipoxygenase inhibition. AID 1671190. 580,000 tested, 1.1% active. purified 12hLO, xylenol orange hydroperoxide absorbance. Potency, µM (top dose mostly 108 µM), inactives show top-dose activity change, negative = inhibition, actives largely listed as inhibitors
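Purified human 12hLO (150 nM final) in 25 mM Hepes, 0.01% Triton X-100, pH 7.0 was preincubated 15 min at room temperature with compound. Then 40 uM arachidonic acid was added, 30 min. Hydroperoxide was read by Fe-XO absorbance ratio 573/405 nm.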
PLK1 PBD block – inhibitors of human PLK1 polo-box domain binding | P53350 | Plk1 PBD binding of FITC phosphopeptide, fluorescence polarization | Potency, µM, without a hit: max response, negative = inhibition, actives largely listed as inhibitors | 360,000 tested, 2.8% active; note: series mostly up to about 57 µM; nearly all actives have a fitted effect of over 65% in size
Target sequence (P53350 whole entry, looked up, the tested form may be a part): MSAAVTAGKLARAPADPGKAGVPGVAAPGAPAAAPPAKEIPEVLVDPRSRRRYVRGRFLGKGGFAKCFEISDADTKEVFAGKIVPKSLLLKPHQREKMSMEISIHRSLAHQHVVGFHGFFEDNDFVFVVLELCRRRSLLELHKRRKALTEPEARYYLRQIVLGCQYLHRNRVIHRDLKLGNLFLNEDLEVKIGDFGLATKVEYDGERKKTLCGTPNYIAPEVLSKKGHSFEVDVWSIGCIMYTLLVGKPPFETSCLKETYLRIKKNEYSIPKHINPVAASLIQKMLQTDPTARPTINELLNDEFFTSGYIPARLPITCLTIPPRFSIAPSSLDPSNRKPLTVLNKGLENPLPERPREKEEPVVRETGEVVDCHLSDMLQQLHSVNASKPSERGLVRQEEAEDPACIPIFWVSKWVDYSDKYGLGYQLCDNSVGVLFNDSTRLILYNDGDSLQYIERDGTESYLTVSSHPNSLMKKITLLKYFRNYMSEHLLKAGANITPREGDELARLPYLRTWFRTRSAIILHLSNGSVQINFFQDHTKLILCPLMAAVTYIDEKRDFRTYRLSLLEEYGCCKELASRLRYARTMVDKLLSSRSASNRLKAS
VDR inhibitor – vitamin D3 receptor (human) inhibition; P11473; VDR-SRC2-3 peptide fluorescence polarization, 2 h; Potency, µM, for the others: max response, negative = inhibition, usual class: inhibitors; 400,000 tested, 0.93% active; AID 504847
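Measured by FP: displacement of SRC2-3 coactivator peptide from VDR by library compounds, following a two-hour ambient incubation.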
Sfp inh – blocks B. subtilis Sfp PPTase activity; Q9F4F7; Biochemical Sfp PPTase activity, qHTS; Potency, µM, inactives show largest response in the series, negative = inhibition, most hits filed as inhibitors; 310,000 tested, 3.5% active; AID 1490;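 note: the enzyme is Sfp with the accession as filed and its product quenches rhodamine fluorescence; 0% = enzyme reaction without inhibitor and -100% = no enzyme wells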
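Step 1, compound plus 15 nM Sfp-PPTase, 15 min, room temperature. Step 2, add rhodamine-CoA (5 uM) and BHQ-2-YbbR (12.5 uM). Step 3, read 525/598 nm fluorescence at 0 and 30 min.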
An asterisk follows results filed as active; ? = inconclusive; . = not tested or not shown; ! = not active in a repeat; [ ] = another dose, or the depositor's remark. Compounds with a hit are over-represented: about 4.2% of the library has one in this group of screens. Calls come from the whole dose curve; as a rule, active = well fitted curve in the direction sought with a large enough effect; inconclusive = small, poorly fitted or top-dose-only effect, or another doubt; inactive = no such curve, though single readings can be large; an effect the other way counts as inactive or inconclusive. Unless noted, % is set by controls: 0 for no effect and ±100 for the full control effect; potency is the fitted concentration of half-maximal effect.

SMILES	12-LOX inh	PLK1 PBD block	VDR inhibitor	Sfp inh
O=C(NC1CCCCCC1)C(=S)NCCc1ccccc1	-8%	11µM*	?	14µM*
Cc1cccc(C)c1NC(=O)CN(CC(=O)O)CC(=O)O	7%	.	5%	45µM*
COCCNC(=S)N/N=C(\C)c1ccc(Cl)c(Cl)c1Cl	40µM*	-2%	-11%	8%
O=C(O)CCNC(=O)/C(=C\c1ccco1)NC(=O)c1ccco1	?	-9%	12%	79µM*
COc1ccc(N=C2S/C(=C\c3ccc(OC(C)C(=O)O)c(OC)c3)C(=O)N2CCc2c[nH]c3ccccc23)cc1 (configuration not stated)	?	?	40µM*	?
CC(=O)Nc1ccc(CN2CCC[C@H]2c2nc(-c3ccnc(N4CCC(C(N)=O)CC4)c3)no2)cc1	5%	.	.	.
CCCCNC(=O)c1ccc(F)cc1	26%	.	.	.
c1coc(-c2nc(-c3ccco3)c(-c3ccco3)nc2-c2ccco2)c1	?	12µM*	40µM*	35µM*
Cc1cccc(NC(=O)C2CC(=O)n3cnnc3S2)c1 (configuration not stated)	?	?	1%	28µM*
C=CCc1cc(C)ccc1OCC(O)CN1CCN(c2ccccc2)CC1 (configuration not stated)	?	-5%	2%	?
COc1ccc(/C=C2/C(=O)ON=C2C)cc1Cl	7.9µM*	2.1µM*	?	79µM*
O=C(c1ccc2c(c1)OCO2)N1CCC(n2cc(-c3nc(-c4ccccc4)no3)nn2)CC1	-12%	.	.	.
CCN(CC)CCN(C(=O)c1ccc2c(c1)CCCC2)c1nc2ccc(OC)cc2s1	-6%	-9%	-1%	79µM*
O=C(NC(=S)Nc1ccccc1Br)c1ccc2c(c1)OCO2	?	-6%	-15%	-1%
Cc1nn(Cc2ccccc2Cl)c2sc(C(=O)NCc3ccc4c(c3)OCO4)cc12	1%	-1%	9%	21%
Cc1cc(C)c2nc(N(CCN(C)C)C(=O)c3ccc4ccccc4c3)sc2c1	-23%	-9%	3%	56µM*
O=C(CC1SC(=O)N(c2ccccc2)C1=O)Nc1ccc(Br)cc1 (configuration not stated)	0%	?	35µM*	-24%
COc1cc(SC)ccc1C(=O)NCCOc1ccc(Cl)cc1	-14%	-7%	10%	-6%
Cc1ccc(NS(=O)(=O)c2cc([N+](=O)[O-])ccc2NN)c(C)c1	40µM*	.	.	.
COc1ccc(CCn2nnnc2C(C(C)C)N2CCC(C(N)=O)CC2)cc1OC (configuration not stated)	13%	-11%	-5%	11%
CN(NS(=O)(=O)c1ccccc1)C(=O)c1ccccc1	-1%	-6%	10%	.
COc1ccc(C(=O)/C(=C\c2ccco2)N2C=CC=CC2=C(C#N)C#N)cc1	.	21µM*	40µM*	18µM*
O=C(Nc1nccs1)c1ccc2c(c1)OCCN(c1cccc(OC(F)(F)F)c1)C2	72%[176 µM]	.	.	.
Cc1ccc(C)c2[nH]c(=O)c(CN(CCN3CCCC3)C(=O)Nc3cccc(Cl)c3)cc12	-13%	-12%	20%	14µM*
COC(=O)c1cc(NC(=O)Cc2ccc(OC)c(OC)c2)cc(C(=O)OC)c1	2%	27µM*	?	-1%
SMILES	12-LOX inh	PLK1 PBD block	VDR inhibitor	Sfp inh
Nc1ccc(N2CCN(C(=O)c3cccs3)CC2)cc1	1%	1%	?	-15%
Cc1cccc2c(-c3ccccc3)cc(=O)[nH]c12	0%	-1%	-12%	17%
CSc1nccn1C(=O)c1ccccc1[N+](=O)[O-]	2%	?	?	40µM*
COc1ccc(CN2CCCCC2C(=O)Nc2ccc(OC)c(OC)c2)cc1OC (configuration not stated)	11%	1%	-2%	8%
Nc1c(C=C2C=CC(=O)C=C2)c(=O)nc2snc(SCc3ccccc3)n12	?	21µM*	-20%	-18%
CCOc1ccc(-c2nnc(-c3ccncc3)o2)cc1	-22%	27µM*	71µM*	9%
COc1ccccc1NS(=O)(=O)c1cc(N2Cc3ccccc3C2=N)ccc1N1CCOCC1	-21%	21µM*	-6%	?
O=C(O)CCN1C(=O)C2C3CC(C2C1=O)C1C(c2ccccc2)c2sc(=O)[nH]c2SC31 (configuration not stated)	-21%	-30%	-3%	-23%
Nc1cc(S(=O)(=O)N2CCCCC2)ccc1N1CCCCC1	20%	-1%	-8%	.
Cc1cc(C)cc(OCC(=O)Nc2ccc(N3CCCC3)cc2)c1	.	-8%	2%	56µM*
O=C(NCCc1noc(-c2ccncc2)n1)c1c2c(nc3ccccc13)CCCC2	40%	.	.	.
COc1c(Cl)cc(-c2noc(C)c2C(=O)NCc2ccccc2)cc1Cl	8%	30µM*	-16%	-2%
CC(C)Oc1ccc(C(=O)Nc2ccc(N(C)C)cc2)cc1	-23%	-1%	-4%	-10%
COc1ccc(/C=N/NC(N)=S)cc1	25µM*	-7%	15%	-13%
C=Cc1ccc(Cn2c(C)c(CNCc3ccc(SC)cc3)c(C(=O)O)c2C)cc1	?	.	5%	.
CCCCC(=O)NC(c1ccc(Cl)cc1)c1ccc2cccnc2c1O (configuration not stated)	?	27µM*	?	.
Cc1ccc2oc(C(=O)N3CCN(c4cccc(C)n4)CC3)c(C)c2c1	2%	27µM*	?	-9%
COc1ccc(CN2CCN(C(=O)CC(C)C)CC2)c2ccccc12	-12%	2%	-2%	?
CN1CCN(S(=O)(=O)c2ccc(N(C)Cc3ccc(C(F)(F)F)cc3)c([N+](=O)[O-])c2)CC1	?	-19%	-10%	.
Cc1cc(C)c2c(c1)C1C=CCC1C(c1ccc(S(=O)(=O)N3CCOCC3)cc1)N2 (configuration not stated)	10%	3%	11%	40µM*
O=C(CCc1cccs1)NCc1ccco1	-1%	.	.	.
CCOC(=O)C1(C)NC(c2cccs2)C2C(=O)N(c3ccc(C)cc3)C(=O)C21 (configuration not stated)	-16%	-13%	-1%	18%
Cc1nnc(SCC(=O)NCc2ccco2)[nH]c1=O	-19%	-12%	5%	56µM*
C#CCOC(=O)CCC(=O)NCCc1ccccc1	?	-12%	2%	9%
CCOC(=O)[C@H]1NN=C(C(=O)OC)[C@@H]1c1ccccc1	11%	38µM*	?	4%
CC(=O)N1CCN(c2ccc(NCc3cccs3)cc2)CC1	?	?	-18%	22µM*
C[C@@H](NC(=O)c1[nH]cnc1C(=O)Nc1ccc(Cl)cc1)c1ccccc1	?	-20%	-6%	.
COc1ccc(C2CC(=O)NC(SCC(=O)Nc3cc(Cl)cc(Cl)c3)=C2C#N)cc1OC (configuration not stated)	2%	.	.	.
COc1ccc(C2Nc3ccccc3NC3=C2C(=O)CC(C)(C)C3)cc1OC (configuration not stated)	35%	-5%	3%	28%
